Among the data in PubChem BioAssay AID1259418 (Broad Institute, 2018) are max activity values, retold here.

The structures appear in SMILES notation. About 840 (25%) of roughly 3,400 compounds were called active. About 11% were inconclusive and are not listed.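 Rule for the calls: active = fitted half-maximal concentration of signal decrease at or below twice the sample's top tested concentration; inconclusive = flat curve between -70 and -30 percent, or poor fit; inactive = flat within 30 percent, signal rise, or potency above limit.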 These entries were drawn from the full list. Results with a measured potency or affinity are listed apart.

This test is described as follows: inhibitors of Toxoplasma growth in IFN-γ-primed HeLa – cell-based, ME49Luc, luciferase, 72 h, dose response (AID 1259418). Particulars: T. gondii ME49Luc in IFN-y HeLa, active compounds read low, -100% = high-dose IFN-γ control wells; at 19.5 µM unless noted.
With `Cc1cccc(Cn2c(CN3CCC(C(=O)N4CCCC4)CC3)cc3ccccc32)c1`, the max activity is -9.03% [at 0.35 µM] (inactive).
The value for `Cc1ccc(C2=NC3(CCN(CC(=O)Nc4ccccc4C(F)(F)F)CC3)NC2=O)cc1` was -14.3% [at 0.35 µM] (inactive); that for `CN(C)c1ccc(-c2nc3c([nH]2)c(=O)n(C)c(=O)n3C)cc1` was 17.3% [at 10 µM] (inactive).
The same measure for `Cc1ccc(-c2coc(-c3ccc(NC(=O)Nc4cc(F)ccc4F)cc3)n2)c(C)c1`: -9.54% [at 5 µM] (inactive).
The value for `COc1ccc(CN2CCC3(CC(n4cnnc4)CO3)C2)cc1` (centres undefined) was 33.5% (inactive); that for `COc1ccc(CN2CCc3nc(SCc4nc(-c5ccccc5)oc4C)[nH]c(=O)c3C2)cc1` was -18.7% [at 2.6 µM] (inactive).
`COCCCN1CCc2nc(SCc3nc(-c4ccccc4)oc3C)[nH]c(=O)c2C1`: the max activity was 21% [at 2.6 µM] (inactive).
The same measure for `COc1ccccc1CN1CCc2nc(SCc3nc(-c4cccc(C)c4)oc3C)[nH]c(=O)c2C1`: 14.5% [at 0.35 µM] (inactive); for `COc1ccc(NC(=O)CN2CCC3(CC2)N=C(c2cccc(F)c2)C(=O)N3)cc1OC`: 28.6% [at 10 µM] (inactive); for `CCCN(CCC)c1nc(-c2ccc(OC)cc2)nc2ccccc12`: -8.92% [at 0.35 µM] (inactive).
Regarding `COc1ccc(-c2nc(N(Cc3ccco3)C3CCCCC3)c3ccccc3n2)cc1`, the max activity was -11.5% [at 2.6 µM] (inactive).
The value for `CCCCN(Cc1ccco1)c1nc(-c2ccc(OC)cc2)nc2ccccc12` was 14.7% [at 0.35 µM] (inactive); that for `COc1ccc(-c2nc(N(CCN(C)C)Cc3ccccc3)c3ccccc3n2)cc1` was -20.1% [at 5 µM] (inactive).
The value for `COc1ccc(-c2nc(N(C)c3ccc(F)cc3)c3ccccc3n2)cc1` was 36% (inactive); that for `CCN(CCN(C)C)c1nc(-c2ccc(OC)cc2)nc2ccccc12` was -29.5% (inactive).
The value for `COc1ccc(-c2nc(NCCCN(Cc3ccco3)C3CCCC3)c3ccccc3n2)cc1` was -19.2% [at 5 µM] (inactive); that for `CN(c1nc(-c2ccc(Cl)cc2)nc2ccccc12)C1CCCCC1` was 11.9% [at 0.68 µM] (inactive).
Regarding `NC(=O)C1(N2CCCCC2)CCN(c2ccc(NC(=O)c3cccc(Cl)c3)cc2C(=O)O)CC1`, the max activity is 1% (inactive).
The same measure for `Cc1ccc(-c2coc(-c3ccc(NC(=O)Nc4ccc(C)c(F)c4)cc3)n2)cc1`: 19.5% [at 10 µM] (inactive); for `Cc1cc(C(F)(F)F)nn1CC(=O)N1CCCC1c1cc(C(C)C)no1` (centres undefined): 16% [at 2.6 µM] (inactive); for `COc1cccc(CC(=O)N2CCC[C@@H]2C(=O)NCCc2csc(-c3ccccc3)n2)c1`: 18.6% [at 0.16 µM] (inactive).
The value for `Cc1ccc2c(c1C)-n1cccc1C1(CCN(C(=O)c3ccc(Br)o3)CC1)N2` was 9.35% [at 0.35 µM] (inactive).
The value for `COc1ccc(-c2nc(NCc3ccc(C)o3)c3ccccc3n2)cc1` was -32.7% [at 1.35 µM] (inactive); that for `CN(Cc1ccco1)c1nc(-c2ccc(Cl)cc2)nc2ccccc12` was -31.8% [at 0.16 µM] (inactive); that for `COc1ccc(-c2nc(N(C)Cc3ccccc3)c3ccccc3n2)cc1` was 21.9% (inactive).
As to `CCCCN(C)c1nc(-c2ccc(OC)cc2)nc2ccccc12`, the max activity is 16.9% [at 0.35 µM] (inactive).
The value for `COc1ccc(-c2nc(N(CC(C)C)CC(C)C)c3ccccc3n2)cc1` was -12.7% [at 0.35 µM] (inactive); that for `Cc1ccc(-c2coc(-c3ccc(NC(=O)Nc4cc(C)cc(C)c4)cc3)n2)cc1` was -13.8% [at 0.68 µM] (inactive); that for `CCc1nc(OCC(=O)Nc2cc(C)cc(C)c2)c2ccccc2n1` was 9.9% [at 10 µM] (inactive).
The same measure for `COc1ccccc1N(Cc1nc(-c2ccccc2)oc1C)S(=O)(=O)c1ccc(C)cc1`: 13.3% [at 0.16 µM] (inactive); for `COc1ccc(S(=O)(=O)N(Cc2nc(-c3ccccc3)oc2C)c2ccccc2OC)cc1`: -10.3% [at 5 µM] (inactive).
The same measure for `c1cnc(N2CCC(Oc3cnccn3)CC2)nc1`: 28.4% [at 10 µM] (inactive).
Consider `CCc1ccccc1NC(=O)Nc1ccc(-c2nc(-c3ccc(C)cc3)co2)cc1`, for which the max activity was -15.7% [at 0.68 µM] (inactive).
For `CCOc1ccc(CC(=O)N2CCC3(CC2)Nc2cc(OC)ccc2-n2cccc23)cc1OCC`, the max activity is -11.1% [at 10 µM] (inactive).
Regarding `COc1ccc(CNc2nc(SCc3cc(=O)n4cc(Cl)ccc4n3)nc3ccccc23)cc1`, the max activity was 14.6% [at 5 µM] (inactive).
The same measure for `COCC#Cc1ccc([C@H]2[C@@H](CO)N3C(=O)CN(C(=O)C4CCCCC4)C[C@@H]23)cc1`: 51.9% (inactive); for `COCC#Cc1ccc([C@@H]2[C@@H](CO)N3C(=O)CN(C(=O)c4ccncc4)C[C@H]23)cc1`: 28.6% (inactive); for `COCC#Cc1ccc([C@@H]2[C@H]3CN(C(=O)C4CCCCC4)CC(=O)N3[C@H]2CO)cc1`: 27.9% (inactive).
With `COCC#Cc1ccc([C@@H]2[C@@H](CO)N3C(=O)CN(C(=O)c4ccncc4)C[C@@H]23)cc1`, the max activity is 31.2% (inactive).
The same measure for `COc1ccc(NC(=O)Nc2ccc(-c3nc(-c4ccc(C)cc4)co3)cc2)cc1Cl`: 83.9% (inactive).
The same measure for `COc1cccc(NC(=O)CCC2Nc3c4ccccc4nc(=S)n3C2=O)c1` (centres undefined): 16.8% [at 0.68 µM] (inactive).
With `Cc1ccc(Cl)cc1N(CC(=O)Nc1c(F)cccc1F)S(C)(=O)=O`, the max activity was 6.87% (inactive).
As to `Cc1sc(-c2nc(C(C)C)cs2)cc1S(=O)(=O)N1CCC(C)CC1`, the max activity is 11.7% (inactive).
The value for `Cc1ccccc1-c1nc(CN2CCN(C(=O)Nc3cccc(Cl)c3)CC2)c(C)o1` was 10.5% [at 5 µM] (inactive).
The same measure for `Cc1ccc(-c2nc3c(s2)CN(C(=O)Nc2cccc(C)c2C)CC3)cc1`: 22.5% [at 5 µM] (inactive); for `CC(=O)NCCNC(=O)CC1Nc2c3ccccc3nc(=S)n2C1=O` (centres undefined): 32% (inactive).
The same measure for `COc1ccccc1CNc1nc(-c2ccc(Cl)cc2)nc2ccccc12`: 9.39% [at 0.35 µM] (inactive); for `Cc1oc(-c2ccccc2)nc1Cn1nnc(-c2nc(-c3cccc(Br)c3)no2)c1C`: 5.37% [at 0.16 µM] (inactive).
`Cc1nc(CCNC(=O)C2CCN(S(=O)(=O)c3cccc(Cl)c3C)CC2)cs1`: the max activity was -10.4% [at 5 µM] (inactive).
The value for `CCCCc1ccc(Nc2ncnc3c2cnn3-c2ccc(OC)cc2)cc1` was 8.01% [at 5 µM] (inactive); that for `Cc1cccc(C)c1NC(=O)CN1CCC2(CC1)N=C(c1cccc(F)c1)C(=O)N2` was 21.4% [at 0.35 µM] (inactive).
The same measure for `COc1cc(NC(=O)COc2nc(C)nc3ccccc23)cc(OC)c1OC`: 39.1% [at 0.35 µM] (inactive); for `O=S(=O)(c1ccccc1F)N1CCC(c2nc3ccc(-c4ccncc4)cn3n2)CC1`: -8.38% [at 0.16 µM] (inactive); for `O=C(C1CCOCC1)N1CC(=O)N2[C@@H](CO)[C@H](c3ccc(/C=C/c4ccccc4)cc3)[C@@H]2C1`: 16.6% (inactive).
The value for `CC(C)NC(=O)N1CC(=O)N2[C@H](CO)[C@H](c3ccc(/C=C/c4ccccc4)cc3)[C@@H]2C1` was 15.1% (inactive).
For `CC(C)c1ccc(-c2nc3c([nH]2)c(=O)n(C)c(=O)n3C)cc1`, the max activity was 36.8% (inactive).
As to `COc1ccc(-c2nc(N3CCN(c4ccccc4OC)CC3)c3ccccc3n2)cc1`, the max activity was -19.4% [at 0.35 µM] (inactive).
The same measure for `COc1ccc(-c2nc(N3CCN(c4ccccc4F)CC3)c3ccccc3n2)cc1`: -17% [at 0.35 µM] (inactive); for `COc1ccc(CCNc2ncnc3c2cnn3-c2ccc(C)cc2C)cc1OC`: -45% [at 0.16 µM] (inactive); for `CCc1nc(OCC(=O)Nc2ccc(F)cc2)c2ccccc2n1`: 24.6% [at 0.35 µM] (inactive).
The value for `COc1ccc(-c2nc(Cn3c(=O)c4c(C)cc(C)nc4n(-c4ccccc4)c3=O)c(C)o2)cc1OC` was -11.3% [at 1.35 µM] (inactive); that for `COc1ccc(NC(=O)CN2CCC3(CC2)N=C(c2ccc(Cl)cc2)C(=O)N3)cc1` was -12.9% [at 0.68 µM] (inactive).
The same measure for `Cc1ccc(NC(=O)CN2CCC3(CC2)N=C(c2cccc(F)c2)C(=O)N3)cc1F`: -40.4% (inactive); for `CCc1ccccc1NC(=O)N1CCc2nc(-c3ccc(OC)c(OC)c3)sc2C1`: 6.34% (inactive); for `CCC(=O)N1CCC2(CC1)Nc1ccc(C)c(C)c1-n1cccc12`: -7.02% [at 5 µM] (inactive).
Regarding `Cc1nc(OCC(=O)Nc2cc(F)ccc2C)c2ccccc2n1`, the max activity is 23.1% [at 10 µM] (inactive).
The value for `Cc1ccc(-c2coc(-c3ccc(NC(=O)c4ccc(F)cc4)cc3)n2)cc1` was 95.6% (inactive); that for `Cc1ccc(-c2ccc([C@@H]3[C@H](CO)N4C(=O)CN(C(=O)NC(C)C)C[C@@H]34)cc2)cc1` was 16.7% [at 5 µM] (inactive).
The value for `Cc1ccc(-c2ccc([C@H]3[C@@H](CO)N4C(=O)CN(C(=O)NC(C)C)C[C@@H]34)cc2)cc1` was 46.5% (inactive); that for `COc1ccccc1NC(=O)N1CC(=O)N2[C@H](C1)[C@@H](c1ccc(C#CC(C)C)cc1)[C@@H]2CO` was -17.8% (inactive).
The value for `COc1ccccc1NC(=O)N1CC(=O)N2[C@H](CO)[C@H](c3ccc(C#CC(C)C)cc3)[C@H]2C1` was 25.9% [at 5 µM] (inactive).
Regarding `CCOc1ccc(-c2nc(CN3CCN(C(=O)Nc4ccccc4C(F)(F)F)CC3)c(C)o2)cc1`, the max activity is 13.7% [at 2.6 µM] (inactive).
The same measure for `O=C(NCCc1csc(-c2ccccc2)n1)C1CCN(C(=O)COc2ccccc2)CC1`: -18.1% [at 0.68 µM] (inactive); for `O=C(O)c1ccc(NC(=NCCc2ccccc2)N2CCN(c3ncnc4ccccc34)CC2)cc1`: 6.72% (inactive).
